Measured values reported in PubChem BioAssay.
For part of these data: Measured potencies and affinities stand elsewhere. Activity calls are given as the source filed them. Unless noted, no rule for the calls is given here.

Experiments:
[1] = antimalarial activity against Dd2 strain (AID 2302;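 active = growth inhibition above 50% at the single 2 µM test dose, taken to imply half-maximal potency below 2 µM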;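 also: 0% = DMSO untreated growth and 100% = chloroquine plus artemisinin killed control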); details: P. falciparum Dd2 in RBCs, LDH growth readout, 72 h; at 2 µM; stronger effect = higher value
[2] = human hepatoma cell viability loss – ATP luminescence, cytotoxicity control for P. falciparum antimalarial project, primary screen (AID 2303;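 active = inhibition above 50%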;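 also: 0% = DMSO wells and 100% = digitonin-killed cells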); details: HepG2 viability, 24-48 h, at 10 µM, stronger effect = higher value
[3] = target: L-lactate dehydrogenase (Plasmodium falciparum (isolate CDC / Honduras)) (UniProt Q27743); experiment: PfLDH activity inhibition – cell lysate, 3D7 strain, counter-screen for P. falciparum growth inhibition project (AID 2304);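 also: 0% = vehicle and 100% = reference inhibitor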; details: P. falciparum 3D7 crude extract, LDH APAD/NBT absorbance; at 2 µM; stronger effect = higher value
[4] = inhibition of 3D7 malaria parasite growth – strain 3D7 (AID 2306);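 also: 0% = DMSO wells and 100% = chloroquine plus artemisinin control wells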; details: P. falciparum 3D7 erythrocytic growth, LDH absorbance, 72 h; at 2 µM; stronger effect = higher value
[5] = target: Calcium-dependent protein kinase 1 (Plasmodium falciparum (isolate 3D7)) (UniProt P62344); experiment: PfCDPK1 kinase inhibitors, biochemical, TCAMS library (AID 1159585; cut-off not given, nearly all actives have IC50 up to about 0.98 µM;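 also: inhibitors leave more ATP so luminescence rises with inhibition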); details: recombinant PfCDPK1, Kinase-Glo ATP depletion luminescence
[6] = target: Plasmodium falciparum protein kinase 6 (PK6, PF3D7_1337100) (UniProt Q8IDW1); experiment: PfPK6 kinase inhibitors, biochemical, TCAMS library (AID 1159586); details: recombinant PfPK6, Kinase-Glo ATP depletion luminescence
[7] = target: Protein kinase 7 (PK7), Plasmodium falciparum 3D7 (PF3D7_0213400) (UniProt Q7YTF7); experiment: inhibition of Plasmodium PK7 catalytic activity – biochemical, TCAMS antimalarial set, Kinase-Glo luminescence (AID 1159587); details: recombinant PfPK7, Kinase-Glo ATP depletion luminescence
[8] = target: Calcium-dependent protein kinase 4 (Plasmodium falciparum (isolate 3D7)) (UniProt Q8IBS5); experiment: PfCDPK4 kinase inhibitors, biochemical, TCAMS library (AID 1159588; cut-off not given, nearly all actives have IC50 up to about 0.91 µM); details: recombinant PfCDPK4, Kinase-Glo ATP depletion luminescence
Calcium-dependent protein kinase 4 (Plasmodium falciparum (isolate 3D7)), sequence (Q8IBS5 whole entry, looked up): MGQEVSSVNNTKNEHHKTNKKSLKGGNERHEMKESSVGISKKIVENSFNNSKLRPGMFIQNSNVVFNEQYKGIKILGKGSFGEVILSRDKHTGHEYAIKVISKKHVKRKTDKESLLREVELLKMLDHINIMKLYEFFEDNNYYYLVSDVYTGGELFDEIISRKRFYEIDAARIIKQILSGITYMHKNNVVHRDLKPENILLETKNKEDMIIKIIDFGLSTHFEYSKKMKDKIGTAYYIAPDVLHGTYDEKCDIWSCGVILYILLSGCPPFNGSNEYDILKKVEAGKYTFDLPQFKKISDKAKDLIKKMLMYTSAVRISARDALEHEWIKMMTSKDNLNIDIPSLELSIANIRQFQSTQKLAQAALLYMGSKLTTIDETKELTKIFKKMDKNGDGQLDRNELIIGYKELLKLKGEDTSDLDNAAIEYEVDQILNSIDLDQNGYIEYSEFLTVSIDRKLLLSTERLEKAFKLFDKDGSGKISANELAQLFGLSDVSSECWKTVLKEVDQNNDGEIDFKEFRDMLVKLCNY

L-lactate dehydrogenase (Plasmodium falciparum (isolate CDC / Honduras)), sequence (Q27743 whole entry, looked up): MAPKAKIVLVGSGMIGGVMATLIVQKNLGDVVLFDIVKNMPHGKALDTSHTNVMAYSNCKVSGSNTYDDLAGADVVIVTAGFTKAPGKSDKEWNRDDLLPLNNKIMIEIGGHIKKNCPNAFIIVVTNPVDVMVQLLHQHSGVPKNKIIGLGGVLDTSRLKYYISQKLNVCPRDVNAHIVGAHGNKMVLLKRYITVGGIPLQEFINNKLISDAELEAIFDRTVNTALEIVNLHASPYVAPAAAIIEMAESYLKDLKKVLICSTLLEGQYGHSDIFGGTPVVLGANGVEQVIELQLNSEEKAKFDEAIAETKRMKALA
Plasmodium falciparum protein kinase 6 (PK6, PF3D7_1337100), sequence (Q8IDW1 1-305): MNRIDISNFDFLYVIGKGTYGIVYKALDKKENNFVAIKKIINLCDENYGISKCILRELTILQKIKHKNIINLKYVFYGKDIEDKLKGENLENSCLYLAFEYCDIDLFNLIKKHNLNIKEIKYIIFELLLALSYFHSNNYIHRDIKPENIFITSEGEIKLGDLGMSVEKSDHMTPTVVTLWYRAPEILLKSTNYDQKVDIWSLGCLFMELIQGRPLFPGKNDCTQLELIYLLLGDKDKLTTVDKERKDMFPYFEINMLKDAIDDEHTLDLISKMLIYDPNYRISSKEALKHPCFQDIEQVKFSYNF
Protein kinase 7 (PK7), Plasmodium falciparum 3D7 (PF3D7_0213400), sequence (Q7YTF7 1-343): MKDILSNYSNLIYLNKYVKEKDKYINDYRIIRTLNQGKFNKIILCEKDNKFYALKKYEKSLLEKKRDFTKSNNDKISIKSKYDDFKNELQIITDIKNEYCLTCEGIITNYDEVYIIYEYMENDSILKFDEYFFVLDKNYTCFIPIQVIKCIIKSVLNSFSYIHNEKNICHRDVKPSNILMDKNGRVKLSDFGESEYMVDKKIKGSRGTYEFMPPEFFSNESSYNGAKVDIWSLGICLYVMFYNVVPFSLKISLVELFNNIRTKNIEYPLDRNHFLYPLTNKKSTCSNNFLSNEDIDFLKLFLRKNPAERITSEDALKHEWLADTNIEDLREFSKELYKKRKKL
Calcium-dependent protein kinase 1 (Plasmodium falciparum (isolate 3D7)), sequence (P62344 whole entry, looked up): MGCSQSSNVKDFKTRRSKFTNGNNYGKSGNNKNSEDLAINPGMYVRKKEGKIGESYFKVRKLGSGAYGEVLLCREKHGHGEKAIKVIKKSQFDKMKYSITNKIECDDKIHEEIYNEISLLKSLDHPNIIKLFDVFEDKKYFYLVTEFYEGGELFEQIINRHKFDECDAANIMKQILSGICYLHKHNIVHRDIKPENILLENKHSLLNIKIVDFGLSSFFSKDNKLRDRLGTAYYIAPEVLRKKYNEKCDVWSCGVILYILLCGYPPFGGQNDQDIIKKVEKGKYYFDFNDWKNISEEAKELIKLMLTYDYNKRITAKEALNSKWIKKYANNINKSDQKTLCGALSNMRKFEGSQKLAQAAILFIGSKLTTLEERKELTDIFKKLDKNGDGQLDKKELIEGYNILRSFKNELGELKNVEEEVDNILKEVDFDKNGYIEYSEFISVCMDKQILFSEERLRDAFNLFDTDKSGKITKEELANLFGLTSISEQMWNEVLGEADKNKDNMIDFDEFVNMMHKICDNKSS

O=C(Cc1cccnc1)Nc1cccc(-c2cccc(-c3nc4ccc(C(F)(F)F)cc4[nH]3)c2)c1
active: growth inhibition [4] 99%
inactive: growth inhibition [1] 38% | inhibition [2] 42% | inhibition [3] -7% | outcome [5] | outcome [6] | outcome [7] | outcome [8]

Cc1cccc(/C=C/C(=O)NC2CCC(N3CCC(c4ccccc4C)CC3)CC2)c1 (configuration not stated)
active: inhibition [2] 67% | growth inhibition [4] 92%
inactive: growth inhibition [1] 20% | inhibition [3] -3% | outcome [5] | outcome [6] | outcome [7] | outcome [8]

c1ccc(CCNc2ccnc(Nc3ccc4n[nH]nc4c3)n2)cc1
inactive: inhibition [2] 33% | inhibition [3] -4% | outcome [5] | outcome [6] | outcome [7] | outcome [8]
active: growth inhibition [1] 95% | growth inhibition [4] 101%

Cc1cccc(C)c1N1CCN(C2CCC(NC(=O)/C=C/c3ccccc3)CC2)CC1 (configuration not stated)
inactive: growth inhibition [1] 34% | inhibition [2] 38% | inhibition [3] -2% | outcome [5] | outcome [6] | outcome [7] | outcome [8]
active: growth inhibition [4] 83%

Nc1nccc2ccc(-c3cccnc3)cc12
inactive: inhibition [2] 9% | inhibition [3] 2% | outcome [5] | outcome [6] | outcome [7] | outcome [8]
active: growth inhibition [1] 95% | growth inhibition [4] 97%

c1cncc(-c2cc(N3CCc4ccccc4C3)nc(-c3ccncc3)n2)c1
inactive: inhibition [3] -5% | outcome [5] | outcome [6] | outcome [7] | outcome [8]
active: growth inhibition [1] 100% | inhibition [2] 56% | growth inhibition [4] 100%

COc1cccc(-c2cccc(CNC3CCN(CC4Cn5c(=O)ccc6ccc(F)c4c65)CC3)c2)c1 (configuration not stated)
active: growth inhibition [4] 99%
inactive: growth inhibition [1] 15% | inhibition [2] 23% | inhibition [3] 4% | outcome [5] | outcome [6] | outcome [7] | outcome [8]

Cc1cc(NCCC(=O)Nc2ccccc2)nc(NCc2ccccc2C)n1
inactive: inhibition [2] 6% | inhibition [3] -1% | outcome [5] | outcome [6] | outcome [7] | outcome [8]
active: growth inhibition [1] 57% | growth inhibition [4] 100%

CC[C@H](C)CNC(=O)c1cncc(-c2ccc(CN(C)C3CCN(C)CC3)cc2)c1
inactive: inhibition [2] -16% | inhibition [3] -2% | outcome [5] | outcome [6] | outcome [7] | outcome [8]
active: growth inhibition [1] 97% | growth inhibition [4] 101%

CCCCNCc1ccc(-c2nc(CN(CCCn3ccnc3)C(=O)Nc3ccc(CC)cc3)cs2)cc1
inactive: inhibition [2] 21% | inhibition [3] 6% | outcome [5] | outcome [6] | outcome [7] | outcome [8]
active: growth inhibition [1] 56% | growth inhibition [4] 101%

Oc1ccc(Cl)cc1CN1CCC2(CCCN(CC3CCC3)C2)C1 (configuration not stated)
active: growth inhibition [1] 94% | growth inhibition [4] 100%
inactive: inhibition [2] 5% | inhibition [3] -2% | outcome [5] | outcome [6] | outcome [7] | outcome [8]

CCCN(CCCCNC(=O)c1ccc(-c2cccnc2)cc1)C1CCc2c(O)cccc2C1 (configuration not stated)
active: growth inhibition [4] 87%
inactive: growth inhibition [1] 16% | inhibition [2] -1% | inhibition [3] 0% | outcome [5] | outcome [6] | outcome [7] | outcome [8]

CNC(=O)c1cnc(Nc2ccc(N3CCN(C)CC3)cc2)nc1Nc1cccc([N+](=O)[O-])c1
active: growth inhibition [1] 100% | growth inhibition [4] 103%
inactive: inhibition [2] 31% | inhibition [3] -8% | outcome [5] | outcome [6] | outcome [7] | outcome [8]

Cc1cc(NC(=O)NCCN2CCC(NS(=O)(=O)c3ccc(C(F)(F)F)cc3)C2)c2ccccc2n1 (configuration not stated)
active: growth inhibition [4] 96%
inactive: growth inhibition [1] 39% | inhibition [2] 15% | inhibition [3] -3% | outcome [5] | outcome [6] | outcome [7] | outcome [8]

CCCc1cc(OC)c(C[C@@H]2c3cc(O)c(Cl)cc3CCN2C)cc1OC
inactive: inhibition [2] 3% | inhibition [3] 8% | outcome [5] | outcome [6] | outcome [7] | outcome [8]
active: growth inhibition [1] 98% | growth inhibition [4] 98%

COc1ccc(NC(=O)CSc2nc(-c3ccccc3Cl)ns2)cc1OC
inactive: inhibition [2] -1% | inhibition [3] -2% | outcome [5] | outcome [6] | outcome [7] | outcome [8]
active: growth inhibition [1] 63% | growth inhibition [4] 97%

Cc1cc(NN=Cc2ccccc2)c2cc(F)ccc2n1
active: growth inhibition [1] 94% | growth inhibition [4] 101%
inactive: inhibition [2] 11% | inhibition [3] -1% | outcome [5] | outcome [6] | outcome [7] | outcome [8]

COc1ccc(CNC(=O)c2cnc3c(O)cccc3c2Nc2cccc(NC(=O)c3ccc(Cl)c([N+](=O)[O-])c3)c2)cc1
active: growth inhibition [4] 86%
inactive: growth inhibition [1] 21% | inhibition [2] 48% | inhibition [3] 1% | outcome [5] | outcome [6] | outcome [7] | outcome [8]

O=C(CNC(=O)c1ccc(O)cc1)Nc1ccc(-c2cccc(-c3nc4ccc(C(F)(F)F)cc4[nH]3)c2)cc1
inactive: growth inhibition [1] 47% | inhibition [2] 26% | inhibition [3] 3% | outcome [5] | outcome [6] | outcome [7] | outcome [8]
active: growth inhibition [4] 92%

Cc1cccc(CNc2nc(C)cc(N[C@@H](CC(C)C)C(=O)NCc3cccc(F)c3)n2)c1
inactive: growth inhibition [1] 32% | inhibition [2] 13% | inhibition [3] -3% | outcome [5] | outcome [6] | outcome [7] | outcome [8]
active: growth inhibition [4] 91%

Cn1nc(C(F)(F)F)c(-c2ccc(F)cc2)c1NC(=O)Nc1ccc(F)cc1
inactive: inhibition [2] 5% | inhibition [3] -2% | outcome [5] | outcome [6] | outcome [7] | outcome [8]
active: growth inhibition [1] 99% | growth inhibition [4] 100%

CN(C)c1ccc(CN2CCC(CNC(=O)c3cc(-c4ccccc4Cl)cs3)C2)cc1 (configuration not stated)
inactive: growth inhibition [1] 5% | inhibition [2] 29% | inhibition [3] -3% | outcome [5] | outcome [6] | outcome [7] | outcome [8]
active: growth inhibition [4] 91%

COc1cc(OC)c2c(C)cc(NCCCn3ccnc3)nc2c1
active: growth inhibition [4] 102%
inactive: growth inhibition [1] 22% | inhibition [2] 6% | inhibition [3] -2% | outcome [5] | outcome [6] | outcome [7] | outcome [8]

OCCCCCCNc1nc(NCc2ccccc2-c2ccc(C(F)(F)F)cc2)nc(N2CCNCC2)n1
active: growth inhibition [4] 89%
inactive: growth inhibition [1] 16% | inhibition [2] 13% | inhibition [3] 2% | outcome [5] | outcome [6] | outcome [7] | outcome [8]

Cc1cccc2[nH]c(-c3cccc(-c4cccc(NC(=O)c5cnccc5C(F)(F)F)c4)c3)nc12
active: growth inhibition [4] 98%
inactive: growth inhibition [1] 47% | inhibition [2] 7% | inhibition [3] -11% | outcome [5] | outcome [6] | outcome [7] | outcome [8]

CCN1CCC(N(Cc2ccc(-c3ccc(C(F)(F)F)cc3)cc2)C(=O)Cn2c(CCc3cccc(F)c3F)cc(=O)c3ccccc32)C1 (configuration not stated)
inactive: inhibition [2] 43% | inhibition [3] 3% | outcome [5] | outcome [6] | outcome [7] | outcome [8]
active: growth inhibition [1] 84% | growth inhibition [4] 93%

Fc1ccc2nc(-c3cccc(-c4ccc(CN5CCN(c6ccncc6)CC5)cc4)c3)[nH]c2c1
active: growth inhibition [1] 67% | growth inhibition [4] 100%
inactive: inhibition [2] 39% | inhibition [3] 0% | outcome [5] | outcome [6] | outcome [7] | outcome [8]

COc1ccccc1C1CC(c2ccc(C)cc2)=NN1C(=O)c1ccccc1 (configuration not stated)
active: growth inhibition [4] 98%
inactive: growth inhibition [1] 45% | inhibition [2] 37% | inhibition [3] -5% | outcome [5] | outcome [6] | outcome [7] | outcome [8]

CC(C)CC(=O)NC1CCN(Cc2c(-c3cccs3)nc3ccccc3c2C(=O)N[C@@H](C)C2CCCCC2)CC1
inactive: inhibition [2] -3% | inhibition [3] -9% | outcome [5] | outcome [6] | outcome [7] | outcome [8]
active: growth inhibition [1] 97% | growth inhibition [4] 96%

COC(=O)C(c1ccc(NC(=O)[C@H](CC(C)C)NC(=O)OC(C)(C)C)cc1)c1ccc(NC(=O)[C@H](CC(C)C)NC(=O)OC(C)(C)C)cc1
active: growth inhibition [4] 94%
inactive: growth inhibition [1] 42% | inhibition [2] 0% | inhibition [3] 2% | outcome [5] | outcome [6] | outcome [7] | outcome [8]

Cc1ccc(-c2[nH]n3c(=O)c4c(nc3c2C)CCCC4)cc1
active: growth inhibition [1] 87% | growth inhibition [4] 97%
inactive: inhibition [2] 16% | inhibition [3] -1% | outcome [5] | outcome [6] | outcome [7] | outcome [8]

CC(C)(C)OC(=O)NCc1ccc(Nc2nnc(-c3ccc(OCC(=O)NC[C@@H]4CC[C@H]5C[C@@H]4C5(C)C)c([N+](=O)[O-])c3)o2)cc1
inactive: inhibition [2] 29% | inhibition [3] -3% | outcome [5] | outcome [6] | outcome [7] | outcome [8]
active: growth inhibition [1] 52% | growth inhibition [4] 94%

N#CC(c1ccc(F)cc1)c1ccc2c(C(F)(F)F)cc(C(F)(F)F)nc2n1 (configuration not stated)
active: growth inhibition [1] 89% | growth inhibition [4] 97%
inactive: inhibition [2] 9% | inhibition [3] 2% | outcome [5] | outcome [6] | outcome [7] | outcome [8]

CN(CCNCc1ccc(-c2cccc(-c3nc4ccccc4[nH]3)c2)cc1)S(C)(=O)=O
active: growth inhibition [4] 101%
inactive: growth inhibition [1] 29% | inhibition [2] 9% | inhibition [3] -2% | outcome [5] | outcome [6] | outcome [7] | outcome [8]

Clc1ccc(Nc2nc3nonc3nc2Nc2ccc(Cl)c(Cl)c2)cc1
inactive: inhibition [3] 0% | outcome [5] | outcome [6] | outcome [7] | outcome [8]
active: growth inhibition [1] 92% | inhibition [2] 75% | growth inhibition [4] 99%

COc1cc(NC(=O)N2CCc3ccc(OCCN(C(C)C)C(C)C)cc32)cc(C(F)(F)F)c1
active: growth inhibition [1] 97% | growth inhibition [4] 102%
inactive: inhibition [2] 6% | inhibition [3] 3% | outcome [5] | outcome [6] | outcome [7] | outcome [8]

COc1cc2nc(N3CCC(CNCc4ccc(-c5ccc(C(F)(F)F)cc5)cc4)CC3)nc(N)c2cc1OC
active: growth inhibition [1] 100% | inhibition [2] 99% | growth inhibition [4] 99%
inactive: inhibition [3] -4% | outcome [5] | outcome [6] | outcome [7] | outcome [8]

CS(=O)(=O)c1ccc(-c2cncc(Cl)n2)cc1
active: growth inhibition [1] 95% | growth inhibition [4] 100%
inactive: inhibition [2] 8% | inhibition [3] 7% | outcome [5] | outcome [6] | outcome [7] | outcome [8]

O=C(NCCc1ccc(Cl)c(Cl)c1)[C@@H]1CCCN1C(=O)c1ccc(O)c(-c2ccc(Cl)c(Cl)c2)c1
active: growth inhibition [1] 99% | growth inhibition [4] 99%
inactive: inhibition [2] -2% | inhibition [3] -2% | outcome [5] | outcome [6] | outcome [7] | outcome [8]
